Test systems include SR leukemia; RPMI-8226 leukemia; OVCAR-8 ovarian; OVCAR-5 ovarian; OVCAR-4 ovarian; SK-OV-3 ovarian; IGROV1 ovarian; OVCAR-3 ovarian; HS 578T breast; NCI/ADR-RES ovarian; T-47D breast; BT-549 breast; MDA-MB-435 melanoma; SW-620 colon; MCF7 breast; HCT-116 colon; HCC-2998 colon; KM12 colon.
Test in all cases: NCI-60 one-dose screen, 48 h (100 = growth as untreated, 0 = no growth, -100 = all killed)
Details in all cases: 10 µM unless noted

This is part of a sample that, as a whole, favours compounds with a hit. Of some 83,000 tested, about 20% had one in any assay.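 Method: cells in 96-well plates; compound added at one concentration; 48 h incubation; percent growth measured; values under 10 scored active.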 Active and inactive are the calls of the source.

On to `CCOC(=O)c1c(NC(=O)c2ccc(C(C)(C)C)cc2)sc2cc(OCCN3CCCCC3)ccc12`, for which the growth in the assay with SR leukemia is 16.5% (inactive); in the assay with RPMI-8226 leukemia it was 14.6% (inactive); in the assay with OVCAR-8 ovarian, 93.4% (inactive); in the assay on OVCAR-5 ovarian it was 91.8% (inactive); in the assay with OVCAR-4 ovarian, 102% (inactive); in the assay on SK-OV-3 ovarian, 106% (inactive). Moreover, the growth with IGROV1 ovarian is 74.9% (inactive); in the assay with OVCAR-3 ovarian it was 74.8% (inactive); in the assay on HS 578T breast it was 96.5% (inactive); in the assay on NCI/ADR-RES ovarian, 88.3% (inactive); in the assay with T-47D breast, 96.9% (inactive); in the assay with BT-549 breast it was 93% (inactive). Also, the growth was 91.8% (inactive) in the assay with MDA-MB-435 melanoma; 22.2% (inactive) in the assay with SW-620 colon; 34.8% (inactive) in the assay with MCF7 breast; 21.7% (inactive) in the assay with HCT-116 colon; 87% (inactive) in the assay with HCC-2998 colon; 51.1% (inactive) with KM12 colon.
On to `Oc1ccc(CSc2nnc(-c3ccc(Oc4ccccc4)cc3)n2-c2ccccc2)c2cccnc12`, for which the growth with SR leukemia was 45.8% (inactive); in the assay with RPMI-8226 leukemia, 7.82% (active); in the assay on OVCAR-8 ovarian, 16.5% (inactive); in the assay on OVCAR-5 ovarian it was 42.7% (inactive); with OVCAR-4 ovarian it was 17.9% (inactive); with SK-OV-3 ovarian it was 14.1% (inactive). Besides, the growth in the assay on IGROV1 ovarian is 11.7% (inactive); in the assay with OVCAR-3 ovarian, 19.3% (inactive); in the assay on HS 578T breast, 18.7% (inactive); in the assay with NCI/ADR-RES ovarian, 6.26% (active); in the assay on T-47D breast it was 4.84% (active); with BT-549 breast, 21.7% (inactive). For the same compound, the growth with MDA-MB-435 melanoma is 13.7% (inactive); with SW-620 colon, 12.8% (inactive); in the assay on MCF7 breast, 4.86% (active); in the assay on HCT-116 colon, 14.5% (inactive); with HCC-2998 colon it was 30.3% (inactive); in the assay on KM12 colon, 17.7% (inactive).
On to `O=C(NNc1nc2cc(F)ccc2n2cncc12)c1cnccn1`, for which the growth in the assay on SR leukemia is 17% (inactive); with RPMI-8226 leukemia, 25.4% (inactive); with OVCAR-8 ovarian it was 21% (inactive); in the assay on OVCAR-5 ovarian it was 50% (inactive); in the assay with OVCAR-4 ovarian, 31.1% (inactive); in the assay with SK-OV-3 ovarian, 28.4% (inactive). In addition, the growth in the assay on IGROV1 ovarian is 27.6% (inactive); in the assay with OVCAR-3 ovarian it was 28.2% (inactive); in the assay on HS 578T breast it was 71.8% (inactive); in the assay on NCI/ADR-RES ovarian, 12.2% (inactive); in the assay with T-47D breast, 33.7% (inactive); in the assay on BT-549 breast it was 55% (inactive). For the same compound, the growth in the assay on MDA-MB-435 melanoma was 25% (inactive); with SW-620 colon, 24.5% (inactive); in the assay on MCF7 breast, 14.8% (inactive); in the assay with HCT-116 colon, 23% (inactive); in the assay with HCC-2998 colon, 19.9% (inactive); with KM12 colon it was 20.8% (inactive).
On to `COc1ccccc1N1CCN(C2=NN=C(c3cccc(Cl)c3)c3ccccc3C2)CC1`, for which the growth was -15.3% (active) in the assay on SR leukemia; 9.68% (active) in the assay with RPMI-8226 leukemia; 13% (inactive) in the assay with OVCAR-8 ovarian; 40.4% (inactive) in the assay on OVCAR-5 ovarian; 38.6% (inactive) with OVCAR-4 ovarian; 13.7% (inactive) with SK-OV-3 ovarian. Also, the growth with IGROV1 ovarian was 21.4% (inactive); in the assay on OVCAR-3 ovarian, -31.2% (active); in the assay on HS 578T breast, 18.9% (inactive); in the assay on NCI/ADR-RES ovarian, 10.7% (inactive); in the assay with T-47D breast, 52.5% (inactive); in the assay with BT-549 breast it was 50.5% (inactive). For the same compound, the growth in the assay on MDA-MB-435 melanoma was -3.46% (active); in the assay on SW-620 colon it was 20.9% (inactive); in the assay with MCF7 breast, 17.4% (inactive); with HCT-116 colon it was 7.98% (active); in the assay on HCC-2998 colon, 8.13% (active); in the assay on KM12 colon, 6.16% (active).
Turning to `O=C1[C@H]2Cc3c([nH]c4ccccc34)[C@H](c3ccc(Cl)cc3)N2C(=O)CN1C1CCN(Cc2c(Cl)cccc2Cl)CC1`, the growth with SR leukemia was 22.2% (inactive); with RPMI-8226 leukemia, 50.3% (inactive); with OVCAR-8 ovarian, 84.5% (inactive); in the assay on OVCAR-5 ovarian, 89.2% (inactive); in the assay on OVCAR-4 ovarian it was 69.9% (inactive); in the assay with SK-OV-3 ovarian, 98.5% (inactive). The growth was 39% (inactive) in the assay on IGROV1 ovarian; 76.8% (inactive) with OVCAR-3 ovarian; 75.6% (inactive) with HS 578T breast; 77.6% (inactive) in the assay on NCI/ADR-RES ovarian; 62.5% (inactive) in the assay on T-47D breast; 91.6% (inactive) in the assay with BT-549 breast. Also, the growth is 77% (inactive) in the assay with MDA-MB-435 melanoma; 77% (inactive) with SW-620 colon; 19.1% (inactive) with MCF7 breast; 37.8% (inactive) with HCT-116 colon; 44.1% (inactive) in the assay with HCC-2998 colon; 72.5% (inactive) in the assay with KM12 colon.
In the case of `COc1ccc(-c2oc3cc(O)cc(O)c3c(=O)c2OC)cc1O`, the growth in the assay with SR leukemia was 11% (inactive); in the assay on RPMI-8226 leukemia, 17.4% (inactive); in the assay with OVCAR-8 ovarian, 26.8% (inactive); in the assay with OVCAR-5 ovarian, 59.8% (inactive); in the assay with OVCAR-4 ovarian, 46.2% (inactive); with SK-OV-3 ovarian, 19.2% (inactive). Besides, the growth with IGROV1 ovarian is 39.8% (inactive); in the assay with OVCAR-3 ovarian, -7.51% (active); with HS 578T breast, 11.2% (inactive); with NCI/ADR-RES ovarian it was 15.4% (inactive); in the assay on T-47D breast, 22.6% (inactive); with BT-549 breast it was 40.3% (inactive). The growth in the assay on MDA-MB-435 melanoma is -34.3% (active); in the assay on SW-620 colon, 29.6% (inactive); in the assay with MCF7 breast it was 25.8% (inactive); with HCT-116 colon, 12.4% (inactive); in the assay with KM12 colon it was 26.2% (inactive).
With `CCCC(=O)NC(c1cccnc1)c1cc(Cl)c2cccnc2c1O` (stereo not drawn), the growth is 39.6% (inactive) with SR leukemia; 30.7% (inactive) in the assay with RPMI-8226 leukemia; 21.9% (inactive) in the assay on OVCAR-8 ovarian; 55.6% (inactive) in the assay on OVCAR-5 ovarian; 22.7% (inactive) in the assay on OVCAR-4 ovarian; 44.4% (inactive) in the assay with SK-OV-3 ovarian. In addition, the growth in the assay on IGROV1 ovarian was 28.5% (inactive); in the assay on OVCAR-3 ovarian, 19.7% (inactive); in the assay on HS 578T breast, 17.3% (inactive); in the assay on NCI/ADR-RES ovarian, 10.2% (inactive); in the assay with T-47D breast it was 27.7% (inactive); in the assay on BT-549 breast, 68.8% (inactive). For the same compound, the growth in the assay with MDA-MB-435 melanoma was 38.1% (inactive); with SW-620 colon it was 26% (inactive); in the assay with MCF7 breast, 12.5% (inactive); in the assay on HCT-116 colon, 29.1% (inactive); in the assay with HCC-2998 colon it was 51.2% (inactive); in the assay on KM12 colon, 30.7% (inactive).
On to `COc1ccc(Cn2cc3c(c2-c2cc(OC)c(OC)c(OC)c2)CCCc2cnoc2-3)cc1`, for which the growth with SR leukemia is 13.4% (inactive); in the assay on RPMI-8226 leukemia it was 23.4% (inactive); with OVCAR-8 ovarian, 43% (inactive); in the assay on OVCAR-5 ovarian it was 34.9% (inactive); with OVCAR-4 ovarian, 62.3% (inactive); in the assay on SK-OV-3 ovarian it was 58% (inactive). In addition, the growth with IGROV1 ovarian was 22.1% (inactive); in the assay with OVCAR-3 ovarian, 4.45% (active); in the assay on HS 578T breast, 22.1% (inactive); in the assay with NCI/ADR-RES ovarian it was 15.5% (inactive); in the assay with T-47D breast it was 39.1% (inactive); in the assay with BT-549 breast, 63.3% (inactive). For the same compound, the growth in the assay with MDA-MB-435 melanoma was -48.2% (active); with SW-620 colon, 25.6% (inactive); in the assay with MCF7 breast it was 11.5% (inactive); with HCT-116 colon, 19% (inactive); in the assay with HCC-2998 colon it was 32.4% (inactive); with KM12 colon, 29% (inactive).
On to `CN(c1ccc(F)cc1)S(=O)(=O)c1ccc(-c2cnc(C3CC3)o2)cc1`, for which the growth in the assay on SR leukemia is 20.1% (inactive); with RPMI-8226 leukemia, 14.1% (inactive); with OVCAR-8 ovarian, 38.8% (inactive); with OVCAR-5 ovarian it was 49.5% (inactive); with OVCAR-4 ovarian, 70.4% (inactive); in the assay on SK-OV-3 ovarian it was 72.1% (inactive). The growth with IGROV1 ovarian is 27.5% (inactive); in the assay on OVCAR-3 ovarian it was 6.57% (active); in the assay on HS 578T breast, 37.4% (inactive); in the assay with NCI/ADR-RES ovarian it was 9.11% (active); in the assay with T-47D breast it was 54.1% (inactive); with BT-549 breast, 46.2% (inactive). For the same compound, the growth in the assay with MDA-MB-435 melanoma is -26.2% (active); with SW-620 colon, 32.9% (inactive); in the assay with MCF7 breast, 23.7% (inactive); with HCT-116 colon, 18.7% (inactive); with HCC-2998 colon, 22.3% (inactive); in the assay with KM12 colon, 18.5% (inactive).
`C=C1C(=O)O[C@@H]2/C=C(/C)C3=CC(=O)[C@@](C)(C[C@H](OC(=O)/C(C)=C\C)[C@@H]12)O3`: the growth is 2.49% (active) with SR leukemia; -11.3% (active) with RPMI-8226 leukemia; 8.15% (active) in the assay with OVCAR-8 ovarian; 4.42% (active) in the assay on OVCAR-5 ovarian; 21% (inactive) in the assay on OVCAR-4 ovarian; 92.6% (inactive) in the assay on SK-OV-3 ovarian. Further, the growth in the assay with IGROV1 ovarian is 19% (inactive); with OVCAR-3 ovarian, 2.79% (active); in the assay with HS 578T breast, 46.5% (inactive); in the assay on NCI/ADR-RES ovarian it was 17.4% (inactive); in the assay on T-47D breast, -17.4% (active); in the assay with BT-549 breast, 27.9% (inactive). The growth in the assay on MDA-MB-435 melanoma was -59% (active); in the assay on SW-620 colon, -28.7% (active); with MCF7 breast it was 13.2% (inactive); in the assay with HCT-116 colon, -53.3% (active); in the assay on KM12 colon, 28.2% (inactive).

Source of the values: PubChem BioAssay (NCI).
